Assay results reported in article PMC9911399, “Two distinct binding modes provide the RNA-binding protein RbFox with extraordinary sequence specificity”.
Changes are numbered by the printed parent chain; changes in the protein carry UniProt numbers. Over roughly 16,000 sequences, “ka relative to ugcaugu” has its median near 0.096; the highest 2% begin near 0.35. The full list was thinned out, with the highest values kept by preference.

T1: RBFOX1 RRM RbFoxmut (Fox-RRM*) (Homo sapiens, UniProt Q9NWB1 109-208, R118D;E147R;N151S;E152T)
T1 sequence: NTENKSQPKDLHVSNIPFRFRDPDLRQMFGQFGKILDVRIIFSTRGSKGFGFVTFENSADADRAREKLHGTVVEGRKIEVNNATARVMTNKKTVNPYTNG

B1: GGGCCAA (DNA:RNA)
RNA: GGGAGACCGGAAUUCAGAUUGUCCGGGCCAAUUAAAUCCCGUCGUAGCCACCA
DNA 1: CAATCTGAATTCCGGTCTCCC
DNA 2: TGGTGGCTACGACGGGATT
B2: UUCGUCU (DNA:RNA)
RNA: GGGAGACCGGAAUUCAGAUUGUCCUUCGUCUUUAAAUCCCGUCGUAGCCACCA
DNA 1: CAATCTGAATTCCGGTCTCCC
DNA 2: TGGTGGCTACGACGGGATT
B3: GGACUAG (DNA:RNA)
RNA: B1 RNA with G27A, C29U, A31G
DNA 1: CAATCTGAATTCCGGTCTCCC
DNA 2: TGGTGGCTACGACGGGATT
B4: ACCCGUU (DNA:RNA)
RNA: B2 RNA with U25A, U26C, G28C, U29G, C30U
DNA 1: CAATCTGAATTCCGGTCTCCC
DNA 2: TGGTGGCTACGACGGGATT
B5: AUGGCUC (DNA:RNA)
RNA: B1 RNA with G25A, G26U, C28G, A30U, A31C
DNA 1: CAATCTGAATTCCGGTCTCCC
DNA 2: TGGTGGCTACGACGGGATT
B6: UAUUUAA (DNA:RNA)
RNA: B1 RNA with G25U, G26A, G27U, C28U, C29U
DNA 1: CAATCTGAATTCCGGTCTCCC
DNA 2: TGGTGGCTACGACGGGATT
B7: AGCAGCG (DNA:RNA)
RNA: B2 RNA with U25A, U26G, G28A, U29G, U31G
DNA 1: CAATCTGAATTCCGGTCTCCC
DNA 2: TGGTGGCTACGACGGGATT
B8: GAAUGGU (DNA:RNA)
RNA: B1 RNA with G26A, G27A, C28U, C29G, A30G, A31U
DNA 1: CAATCTGAATTCCGGTCTCCC
DNA 2: TGGTGGCTACGACGGGATT
B9: CGAUGGC (DNA:RNA)
RNA: B1 RNA with G25C, G27A, C28U, C29G, A30G, A31C
DNA 1: CAATCTGAATTCCGGTCTCCC
DNA 2: TGGTGGCTACGACGGGATT
B10: GGAUGGU (DNA:RNA)
RNA: B1 RNA with G27A, C28U, C29G, A30G, A31U
DNA 1: CAATCTGAATTCCGGTCTCCC
DNA 2: TGGTGGCTACGACGGGATT
B11: GAUGGUU (DNA:RNA)
RNA: B2 RNA with U25G, U26A, C27U, U29G, C30U
DNA 1: CAATCTGAATTCCGGTCTCCC
DNA 2: TGGTGGCTACGACGGGATT
B12: GAAUGGC (DNA:RNA)
RNA: B1 RNA with G26A, G27A, C28U, C29G, A30G, A31C
DNA 1: CAATCTGAATTCCGGTCTCCC
DNA 2: TGGTGGCTACGACGGGATT
B13: GAUUGGC (DNA:RNA)
RNA: B1 RNA with G26A, G27U, C28U, C29G, A30G, A31C
DNA 1: CAATCTGAATTCCGGTCTCCC
DNA 2: TGGTGGCTACGACGGGATT
B14: GAGAAAU (DNA:RNA)
RNA: B1 RNA with G26A, C28A, C29A, A31U
DNA 1: CAATCTGAATTCCGGTCTCCC
DNA 2: TGGTGGCTACGACGGGATT
B15: GAACCCG (DNA:RNA)
RNA: B1 RNA with G26A, G27A, A30C, A31G
DNA 1: CAATCTGAATTCCGGTCTCCC
DNA 2: TGGTGGCTACGACGGGATT
B16: CCUUUUU (DNA:RNA)
RNA: B2 RNA with U25C, U26C, C27U, G28U, C30U
DNA 1: CAATCTGAATTCCGGTCTCCC
DNA 2: TGGTGGCTACGACGGGATT
B17: CGCACUG (DNA:RNA)
RNA: B1 RNA with G25C, G27C, C28A, A30U, A31G
DNA 1: CAATCTGAATTCCGGTCTCCC
DNA 2: TGGTGGCTACGACGGGATT
B18: GUAUUUU (DNA:RNA)
RNA: B2 RNA with U25G, C27A, G28U, C30U
DNA 1: CAATCTGAATTCCGGTCTCCC
DNA 2: TGGTGGCTACGACGGGATT
B19: AGGAAUG (DNA:RNA)
RNA: B1 RNA with G25A, C28A, C29A, A30U, A31G
DNA 1: CAATCTGAATTCCGGTCTCCC
DNA 2: TGGTGGCTACGACGGGATT
B20: AGGAGGA (DNA:RNA)
RNA: B1 RNA with G25A, C28A, C29G, A30G
DNA 1: CAATCTGAATTCCGGTCTCCC
DNA 2: TGGTGGCTACGACGGGATT
B21: AGGGGGA (DNA:RNA)
RNA: B1 RNA with G25A, C28G, C29G, A30G
DNA 1: CAATCTGAATTCCGGTCTCCC
DNA 2: TGGTGGCTACGACGGGATT
B22: AGGAGAC (DNA:RNA)
RNA: B1 RNA with G25A, C28A, C29G, A31C
DNA 1: CAATCTGAATTCCGGTCTCCC
DNA 2: TGGTGGCTACGACGGGATT
B23: AGGAAUC (DNA:RNA)
RNA: B1 RNA with G25A, C28A, C29A, A30U, A31C
DNA 1: CAATCTGAATTCCGGTCTCCC
DNA 2: TGGTGGCTACGACGGGATT
B24: ACCAGGA (DNA:RNA)
RNA: B1 RNA with G25A, G26C, G27C, C28A, C29G, A30G
DNA 1: CAATCTGAATTCCGGTCTCCC
DNA 2: TGGTGGCTACGACGGGATT
B25: AGGAUGU (DNA:RNA)
RNA: B1 RNA with G25A, C28A, C29U, A30G, A31U
DNA 1: CAATCTGAATTCCGGTCTCCC
DNA 2: TGGTGGCTACGACGGGATT
B26: AGGAUUG (DNA:RNA)
RNA: B1 RNA with G25A, C28A, C29U, A30U, A31G
DNA 1: CAATCTGAATTCCGGTCTCCC
DNA 2: TGGTGGCTACGACGGGATT
B27: AGGGAUG (DNA:RNA)
RNA: B1 RNA with G25A, C28G, C29A, A30U, A31G
DNA 1: CAATCTGAATTCCGGTCTCCC
DNA 2: TGGTGGCTACGACGGGATT

The binders below were run against T1, RBFOX1 RRM RbFoxmut (Fox-RRM*) (assay: EMSA; HiTS-Eq, 1 nM pool, 10 min; buffer printed only for the single-RNA assays: 10 mM Tris pH 7.5, 150 mM NaCl, 3.4 mM EDTA, 0.001% NP-40, 30 C). Conditions: tags: His6 N-terminal (pET28a); label: 5' 32P.
In short: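 These values rest on relative association constants, computed from read-count changes of each RNA species versus the control reaction and normalised to the cognate motif. Reads came from free RNA recovered by 8% native PAGE after purified RbFox RRM (wild type or mutant) at increasing concentrations was equilibrated for 10 min in 50 µL with 1 nM of a 5′-radiolabelled pool with 7 randomized nucleotides and DNA-annealed flanks.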

Binder | binding signal
B1 | 0.0698 KA relative to UGCAUGU
B2 | 0.0697 KA relative to UGCAUGU
B3 | 0.0756 KA relative to UGCAUGU
B4 | 0.0752 KA relative to UGCAUGU
B5 | 0.111 KA relative to UGCAUGU
B6 | 0.0892 KA relative to UGCAUGU
B7 | 0.113 KA relative to UGCAUGU
B8 | 0.748 KA relative to UGCAUGU
B9 | 0.101 KA relative to UGCAUGU
B10 | 0.201 KA relative to UGCAUGU
B11 | 0.0937 KA relative to UGCAUGU
B12 | 0.592 KA relative to UGCAUGU
B13 | 0.145 KA relative to UGCAUGU
B14 | 0.0893 KA relative to UGCAUGU
B15 | 0.0645 KA relative to UGCAUGU
B16 | 0.0758 KA relative to UGCAUGU
B17 | 0.125 KA relative to UGCAUGU
B18 | 0.118 KA relative to UGCAUGU
B19 | 1.4 KA relative to UGCAUGU
B20 | 0.084 KA relative to UGCAUGU
B21 | 0.149 KA relative to UGCAUGU
B22 | 0.0904 KA relative to UGCAUGU
B23 | 0.261 KA relative to UGCAUGU
B24 | 0.0755 KA relative to UGCAUGU
B25 | 0.339 KA relative to UGCAUGU
B26 | 0.583 KA relative to UGCAUGU
B27 | 0.476 KA relative to UGCAUGU
